# Source: paper PMC7862700, “An all-to-all approach to the identification of sequence-specific readers for epigenetic DNA modifications on cytosine”
# Tests used:
# Experiment in all cases: DAPPL (digital affinity profiling via proximity ligation, sequencing); 10 mM Tris-HCl pH 7.5, 50 mM NaCl, 1 mM DTT, 4% glycerol, room temperature, 30 min; GST-TFs on glutathione beads, 16-mer random dsDNA library, 0.1% formaldehyde crosslink after washing; high values mean tight binding
# FLI1 = biological target: T1, FLI1 (Homo sapiens, UniProt Q01543 1-452); conditions: protein: recombinant; tags: N-terminal GST; dsDNA, one strand shown
# T1 sequence: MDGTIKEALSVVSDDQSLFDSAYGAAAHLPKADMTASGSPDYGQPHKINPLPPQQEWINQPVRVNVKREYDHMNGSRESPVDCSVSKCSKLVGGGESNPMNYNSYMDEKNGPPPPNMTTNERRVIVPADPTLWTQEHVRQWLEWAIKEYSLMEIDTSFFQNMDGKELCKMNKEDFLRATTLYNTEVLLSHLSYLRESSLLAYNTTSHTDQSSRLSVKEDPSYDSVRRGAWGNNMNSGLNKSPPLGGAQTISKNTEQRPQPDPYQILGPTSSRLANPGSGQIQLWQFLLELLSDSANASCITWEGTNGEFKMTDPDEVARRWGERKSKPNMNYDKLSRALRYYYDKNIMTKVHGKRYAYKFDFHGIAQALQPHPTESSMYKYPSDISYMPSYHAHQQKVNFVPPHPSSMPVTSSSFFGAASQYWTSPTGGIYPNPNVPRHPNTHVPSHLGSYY
# In short: (§1)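 Human transcription factors fused to GST were expressed in yeast, captured on glutathione beads, given DNA barcodes and pooled with a GST-only negative control. Pools were incubated with 200 nmole of a 16-mer random double-stranded DNA library in Tris/NaCl/DTT/glycerol buffer at room temperature for 30 min. They were then washed, crosslinked with 0.1% formaldehyde, proximity-ligated (BsaI/T4 ligase, 1 h, 37 °C), PCR-amplified and sequenced on an Illumina NextSeq500. Binding signal is each 6-mer's read frequency for a factor divided by its frequency for the GST control.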
# ELK1 = biological target: T2, ELK1 (Homo sapiens, UniProt P19419 1-428); conditions: protein: recombinant; tags: N-terminal GST; dsDNA, one strand shown
# T2 sequence: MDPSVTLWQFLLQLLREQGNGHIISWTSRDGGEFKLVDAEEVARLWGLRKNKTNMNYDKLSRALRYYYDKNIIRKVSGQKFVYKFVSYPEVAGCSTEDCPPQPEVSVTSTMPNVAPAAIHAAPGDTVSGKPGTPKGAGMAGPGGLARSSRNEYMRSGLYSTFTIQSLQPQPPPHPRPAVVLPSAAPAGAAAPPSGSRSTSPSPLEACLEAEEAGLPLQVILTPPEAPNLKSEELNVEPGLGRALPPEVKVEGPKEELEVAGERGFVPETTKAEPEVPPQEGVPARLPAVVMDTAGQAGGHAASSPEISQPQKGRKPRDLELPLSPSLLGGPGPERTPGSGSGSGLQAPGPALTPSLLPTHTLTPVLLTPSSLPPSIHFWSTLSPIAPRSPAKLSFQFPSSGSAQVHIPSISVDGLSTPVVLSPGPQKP
# In short: as §1
# GABPA = biological target: T3, GABPA (Homo sapiens, UniProt Q06546 1-454); conditions: protein: recombinant; tags: N-terminal GST; dsDNA, one strand shown
# T3 sequence: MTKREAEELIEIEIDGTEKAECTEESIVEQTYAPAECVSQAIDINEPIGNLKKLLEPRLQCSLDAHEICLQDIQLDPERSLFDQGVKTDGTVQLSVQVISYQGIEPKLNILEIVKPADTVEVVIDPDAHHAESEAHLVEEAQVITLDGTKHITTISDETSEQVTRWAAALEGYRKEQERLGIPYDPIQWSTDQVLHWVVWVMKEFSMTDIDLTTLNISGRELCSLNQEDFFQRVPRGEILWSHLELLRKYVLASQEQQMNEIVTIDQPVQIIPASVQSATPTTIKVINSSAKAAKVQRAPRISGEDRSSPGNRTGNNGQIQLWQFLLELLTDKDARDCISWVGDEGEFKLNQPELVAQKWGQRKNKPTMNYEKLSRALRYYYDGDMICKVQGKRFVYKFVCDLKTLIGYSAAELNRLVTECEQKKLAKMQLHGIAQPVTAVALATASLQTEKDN
# In short: as §1
# ERG = biological target: T4, ERG (Homo sapiens, UniProt P11308 1-479); conditions: protein: recombinant; tags: N-terminal GST; dsDNA, one strand shown
# T4 sequence: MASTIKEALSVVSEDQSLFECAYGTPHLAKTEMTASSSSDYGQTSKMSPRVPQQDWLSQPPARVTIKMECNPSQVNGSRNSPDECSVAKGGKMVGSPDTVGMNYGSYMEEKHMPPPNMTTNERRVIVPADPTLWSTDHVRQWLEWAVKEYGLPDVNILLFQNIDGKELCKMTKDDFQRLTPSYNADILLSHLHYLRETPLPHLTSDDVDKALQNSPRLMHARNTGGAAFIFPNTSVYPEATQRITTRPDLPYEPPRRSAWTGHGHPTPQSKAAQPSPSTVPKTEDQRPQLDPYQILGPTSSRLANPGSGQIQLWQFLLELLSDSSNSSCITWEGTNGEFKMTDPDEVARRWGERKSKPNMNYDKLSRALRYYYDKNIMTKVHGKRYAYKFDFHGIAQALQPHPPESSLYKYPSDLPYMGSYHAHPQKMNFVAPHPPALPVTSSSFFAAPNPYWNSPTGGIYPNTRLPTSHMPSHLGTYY
# In short: as §1
# ELF1 = ELF1 (Homo sapiens, UniProt P32519 1-619); conditions: protein: recombinant; tags: N-terminal GST; dsDNA, one strand shown
# ELF1, sequence (P32519 whole entry): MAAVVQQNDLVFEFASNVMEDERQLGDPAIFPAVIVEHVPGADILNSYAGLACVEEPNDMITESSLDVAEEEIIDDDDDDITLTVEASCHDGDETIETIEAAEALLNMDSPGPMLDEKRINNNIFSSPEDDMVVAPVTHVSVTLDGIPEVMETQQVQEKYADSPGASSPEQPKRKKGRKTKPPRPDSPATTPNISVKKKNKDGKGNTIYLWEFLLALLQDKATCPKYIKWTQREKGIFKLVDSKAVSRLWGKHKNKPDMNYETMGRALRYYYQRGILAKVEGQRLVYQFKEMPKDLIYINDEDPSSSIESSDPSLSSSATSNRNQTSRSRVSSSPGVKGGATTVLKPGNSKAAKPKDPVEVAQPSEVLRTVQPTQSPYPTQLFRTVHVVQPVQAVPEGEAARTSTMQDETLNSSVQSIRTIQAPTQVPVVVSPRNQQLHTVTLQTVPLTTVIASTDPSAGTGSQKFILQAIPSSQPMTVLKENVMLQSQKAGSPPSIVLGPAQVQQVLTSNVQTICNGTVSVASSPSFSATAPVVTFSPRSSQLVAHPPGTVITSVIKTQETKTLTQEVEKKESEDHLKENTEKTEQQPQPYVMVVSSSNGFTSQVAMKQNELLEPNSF
# In short: as §1
# EHF = biological target: T5, EHF (Homo sapiens, UniProt Q9NZC4 1-300); conditions: protein: recombinant; tags: N-terminal GST; dsDNA, one strand shown
# T5 sequence: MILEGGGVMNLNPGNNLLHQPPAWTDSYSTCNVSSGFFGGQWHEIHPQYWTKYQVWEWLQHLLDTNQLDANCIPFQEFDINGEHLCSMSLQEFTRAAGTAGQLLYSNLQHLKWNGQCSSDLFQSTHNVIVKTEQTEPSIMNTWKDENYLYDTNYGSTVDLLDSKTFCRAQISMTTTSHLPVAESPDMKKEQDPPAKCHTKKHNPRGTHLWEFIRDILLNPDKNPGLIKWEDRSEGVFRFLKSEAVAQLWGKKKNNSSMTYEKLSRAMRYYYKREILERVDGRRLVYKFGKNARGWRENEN
# In short: as §1
# SPI1 = SPI1 (Homo sapiens, UniProt P17947 1-270); conditions: protein: recombinant; tags: N-terminal GST; dsDNA, one strand shown
# In short: as §1
# SPIB = SPIB (Homo sapiens, UniProt Q01892 1-262); conditions: protein: recombinant; tags: N-terminal GST; dsDNA, one strand shown
# SPIB, sequence (Q01892 whole entry): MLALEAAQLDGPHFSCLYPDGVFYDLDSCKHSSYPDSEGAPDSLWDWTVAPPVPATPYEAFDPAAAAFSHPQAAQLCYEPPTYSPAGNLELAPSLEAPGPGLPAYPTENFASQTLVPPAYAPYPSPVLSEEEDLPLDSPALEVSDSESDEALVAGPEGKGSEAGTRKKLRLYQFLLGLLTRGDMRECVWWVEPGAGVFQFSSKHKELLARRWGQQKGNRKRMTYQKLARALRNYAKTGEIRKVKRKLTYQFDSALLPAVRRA
# In short: as §1
# ELK3 = biological target: T6, ELK3 (Homo sapiens, UniProt P41970 1-407); conditions: protein: recombinant; tags: N-terminal GST; dsDNA, one strand shown
# T6 sequence: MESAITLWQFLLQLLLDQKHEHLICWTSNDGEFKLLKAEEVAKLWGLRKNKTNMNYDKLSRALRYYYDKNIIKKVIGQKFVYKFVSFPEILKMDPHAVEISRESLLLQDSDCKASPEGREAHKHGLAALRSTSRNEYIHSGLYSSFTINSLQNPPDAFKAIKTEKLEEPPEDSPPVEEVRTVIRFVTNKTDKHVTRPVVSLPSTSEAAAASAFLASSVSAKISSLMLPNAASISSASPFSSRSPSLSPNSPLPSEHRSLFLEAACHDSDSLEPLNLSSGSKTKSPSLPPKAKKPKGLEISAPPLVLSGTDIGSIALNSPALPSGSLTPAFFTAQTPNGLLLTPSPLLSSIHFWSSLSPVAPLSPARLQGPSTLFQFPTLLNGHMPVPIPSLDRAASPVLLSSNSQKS
# In short: as §1
# FEV = biological target: T7, FEV (Homo sapiens, UniProt Q99581 1-238); conditions: protein: recombinant; tags: N-terminal GST; dsDNA, one strand shown
# T7 sequence: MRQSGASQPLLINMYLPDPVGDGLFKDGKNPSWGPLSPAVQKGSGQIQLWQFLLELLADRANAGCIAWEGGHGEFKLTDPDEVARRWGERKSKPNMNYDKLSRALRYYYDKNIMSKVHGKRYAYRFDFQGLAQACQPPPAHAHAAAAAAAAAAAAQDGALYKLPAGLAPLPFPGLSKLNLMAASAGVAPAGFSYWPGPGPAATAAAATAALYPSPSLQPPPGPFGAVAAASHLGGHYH
# In short: as §1
# ETV5 = ETV5 (Homo sapiens, UniProt P41161 1-510); conditions: protein: recombinant; tags: N-terminal GST; dsDNA, one strand shown
# ETV5, sequence (P41161 whole entry): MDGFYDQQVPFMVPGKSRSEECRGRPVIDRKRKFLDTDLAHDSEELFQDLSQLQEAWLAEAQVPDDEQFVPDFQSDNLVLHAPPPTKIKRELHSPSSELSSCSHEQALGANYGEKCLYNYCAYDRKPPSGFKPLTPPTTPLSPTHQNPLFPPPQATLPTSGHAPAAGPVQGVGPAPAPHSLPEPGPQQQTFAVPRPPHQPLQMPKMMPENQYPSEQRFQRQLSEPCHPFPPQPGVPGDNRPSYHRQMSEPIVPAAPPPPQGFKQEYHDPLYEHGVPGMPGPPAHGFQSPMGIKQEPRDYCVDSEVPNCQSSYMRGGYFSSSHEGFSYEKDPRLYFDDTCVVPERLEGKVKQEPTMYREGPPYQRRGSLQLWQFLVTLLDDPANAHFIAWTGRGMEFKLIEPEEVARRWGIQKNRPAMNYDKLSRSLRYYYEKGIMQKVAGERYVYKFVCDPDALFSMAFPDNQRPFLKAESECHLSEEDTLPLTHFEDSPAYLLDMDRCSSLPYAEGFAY
# In short: as §1
# HSF1 = HSF1 (Homo sapiens, UniProt Q00613 1-529); conditions: protein: recombinant; tags: N-terminal GST; chain copies: 3; dsDNA, one strand shown
# HSF1, sequence (Q00613 whole entry): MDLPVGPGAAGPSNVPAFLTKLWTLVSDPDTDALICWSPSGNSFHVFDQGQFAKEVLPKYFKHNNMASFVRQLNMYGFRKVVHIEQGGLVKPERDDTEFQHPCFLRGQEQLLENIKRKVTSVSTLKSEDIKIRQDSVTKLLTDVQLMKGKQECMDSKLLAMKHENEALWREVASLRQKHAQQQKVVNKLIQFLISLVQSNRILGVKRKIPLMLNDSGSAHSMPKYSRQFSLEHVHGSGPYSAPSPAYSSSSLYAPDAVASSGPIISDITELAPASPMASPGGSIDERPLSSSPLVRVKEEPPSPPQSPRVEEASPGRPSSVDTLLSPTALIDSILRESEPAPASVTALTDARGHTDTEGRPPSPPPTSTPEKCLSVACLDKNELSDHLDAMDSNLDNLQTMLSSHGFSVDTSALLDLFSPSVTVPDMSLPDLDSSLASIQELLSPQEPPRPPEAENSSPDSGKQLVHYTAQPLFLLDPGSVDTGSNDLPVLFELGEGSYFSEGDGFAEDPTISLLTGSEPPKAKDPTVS
# In short: as §1
# SPIC = biological target: T8, SPIC (Homo sapiens, UniProt Q8N5J4 1-248); conditions: protein: recombinant; tags: N-terminal GST; dsDNA, one strand shown
# T8 sequence: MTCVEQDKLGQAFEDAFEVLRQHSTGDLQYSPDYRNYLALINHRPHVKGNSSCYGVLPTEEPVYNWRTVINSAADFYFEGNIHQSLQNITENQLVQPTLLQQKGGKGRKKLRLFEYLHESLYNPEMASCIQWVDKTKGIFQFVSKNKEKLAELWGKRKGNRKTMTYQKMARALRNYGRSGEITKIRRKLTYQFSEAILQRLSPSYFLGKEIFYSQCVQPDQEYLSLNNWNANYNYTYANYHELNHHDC
# In short: as §1
# ELF4 = ELF4 (Homo sapiens, UniProt Q99607 1-663); conditions: protein: recombinant; tags: N-terminal GST; dsDNA, one strand shown
# ELF4, sequence (Q99607 whole entry): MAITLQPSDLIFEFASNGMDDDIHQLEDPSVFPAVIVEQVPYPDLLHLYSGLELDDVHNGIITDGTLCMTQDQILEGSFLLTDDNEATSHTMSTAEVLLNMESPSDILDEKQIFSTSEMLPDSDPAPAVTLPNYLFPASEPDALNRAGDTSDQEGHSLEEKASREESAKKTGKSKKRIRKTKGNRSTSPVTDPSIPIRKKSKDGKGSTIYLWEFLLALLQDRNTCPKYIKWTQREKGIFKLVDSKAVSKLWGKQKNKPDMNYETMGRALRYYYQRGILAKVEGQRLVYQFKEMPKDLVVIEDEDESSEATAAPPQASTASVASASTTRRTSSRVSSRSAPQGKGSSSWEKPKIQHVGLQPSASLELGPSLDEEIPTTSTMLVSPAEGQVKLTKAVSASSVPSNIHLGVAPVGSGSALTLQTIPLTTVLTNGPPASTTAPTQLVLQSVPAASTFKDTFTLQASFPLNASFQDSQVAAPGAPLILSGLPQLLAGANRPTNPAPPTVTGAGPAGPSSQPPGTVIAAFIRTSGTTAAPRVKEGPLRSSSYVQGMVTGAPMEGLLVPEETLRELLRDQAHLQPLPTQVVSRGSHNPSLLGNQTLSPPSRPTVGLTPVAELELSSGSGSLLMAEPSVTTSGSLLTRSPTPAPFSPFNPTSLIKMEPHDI
# In short: as §1
# ELK4 = biological target: T9, ELK4 (Homo sapiens, UniProt P28324-2 1-405); conditions: protein: recombinant; tags: N-terminal GST; dsDNA, one strand shown
# T9 sequence: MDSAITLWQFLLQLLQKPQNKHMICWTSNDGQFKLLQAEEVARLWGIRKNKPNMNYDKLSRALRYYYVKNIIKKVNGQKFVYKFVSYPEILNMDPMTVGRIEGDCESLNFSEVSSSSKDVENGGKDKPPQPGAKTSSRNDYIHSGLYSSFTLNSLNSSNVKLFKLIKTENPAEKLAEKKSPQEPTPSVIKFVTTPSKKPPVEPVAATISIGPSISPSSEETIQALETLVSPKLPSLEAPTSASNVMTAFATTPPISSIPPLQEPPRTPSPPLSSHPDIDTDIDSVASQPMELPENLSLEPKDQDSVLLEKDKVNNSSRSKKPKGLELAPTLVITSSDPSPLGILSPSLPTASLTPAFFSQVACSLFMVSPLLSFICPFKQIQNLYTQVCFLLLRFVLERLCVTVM
# In short: as §1
# ETV2 = biological target: T10, ETV2 (Homo sapiens, UniProt O00321 1-342); conditions: protein: recombinant; tags: N-terminal GST; dsDNA, one strand shown
# T10 sequence: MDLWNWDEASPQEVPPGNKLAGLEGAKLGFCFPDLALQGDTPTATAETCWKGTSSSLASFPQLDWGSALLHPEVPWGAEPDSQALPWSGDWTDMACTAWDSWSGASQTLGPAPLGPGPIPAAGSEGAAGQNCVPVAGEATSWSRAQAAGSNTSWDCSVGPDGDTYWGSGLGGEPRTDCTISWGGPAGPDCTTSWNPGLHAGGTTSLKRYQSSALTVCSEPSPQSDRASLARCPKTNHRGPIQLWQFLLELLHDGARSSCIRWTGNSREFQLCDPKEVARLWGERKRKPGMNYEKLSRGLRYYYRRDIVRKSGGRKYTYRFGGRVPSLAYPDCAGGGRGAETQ
# In short: as §1
# ELF3 = biological target: T11, ELF3 (Homo sapiens, UniProt P78545 1-371); conditions: protein: recombinant; tags: N-terminal GST; dsDNA, one strand shown
# T11 sequence: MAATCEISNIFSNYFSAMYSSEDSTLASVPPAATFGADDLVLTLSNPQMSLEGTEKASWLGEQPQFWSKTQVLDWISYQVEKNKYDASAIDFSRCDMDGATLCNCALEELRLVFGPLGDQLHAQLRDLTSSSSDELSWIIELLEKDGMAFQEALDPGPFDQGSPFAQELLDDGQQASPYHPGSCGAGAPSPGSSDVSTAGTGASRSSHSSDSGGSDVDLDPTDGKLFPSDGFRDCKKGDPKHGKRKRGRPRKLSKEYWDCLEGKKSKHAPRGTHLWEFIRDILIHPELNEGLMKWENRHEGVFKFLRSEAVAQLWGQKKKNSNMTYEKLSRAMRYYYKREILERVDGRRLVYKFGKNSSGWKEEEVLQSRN
# In short: as §1
# CRX = CRX (Homo sapiens, UniProt O43186 1-299); conditions: protein: recombinant; tags: N-terminal GST; dsDNA, one strand shown
# CRX, sequence (O43186 whole entry): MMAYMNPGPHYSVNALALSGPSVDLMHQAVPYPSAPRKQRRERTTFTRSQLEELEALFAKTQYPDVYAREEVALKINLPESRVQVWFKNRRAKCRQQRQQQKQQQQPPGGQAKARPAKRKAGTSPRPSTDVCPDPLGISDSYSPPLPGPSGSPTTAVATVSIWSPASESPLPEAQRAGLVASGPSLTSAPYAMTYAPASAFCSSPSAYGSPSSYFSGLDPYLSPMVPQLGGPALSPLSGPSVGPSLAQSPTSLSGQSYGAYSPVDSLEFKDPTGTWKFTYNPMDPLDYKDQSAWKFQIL
# In short: as §1
# ETV1 = ETV1 (Homo sapiens, UniProt P50549 1-477); conditions: protein: recombinant; tags: N-terminal GST; dsDNA, one strand shown
# ETV1, sequence (P50549 whole entry): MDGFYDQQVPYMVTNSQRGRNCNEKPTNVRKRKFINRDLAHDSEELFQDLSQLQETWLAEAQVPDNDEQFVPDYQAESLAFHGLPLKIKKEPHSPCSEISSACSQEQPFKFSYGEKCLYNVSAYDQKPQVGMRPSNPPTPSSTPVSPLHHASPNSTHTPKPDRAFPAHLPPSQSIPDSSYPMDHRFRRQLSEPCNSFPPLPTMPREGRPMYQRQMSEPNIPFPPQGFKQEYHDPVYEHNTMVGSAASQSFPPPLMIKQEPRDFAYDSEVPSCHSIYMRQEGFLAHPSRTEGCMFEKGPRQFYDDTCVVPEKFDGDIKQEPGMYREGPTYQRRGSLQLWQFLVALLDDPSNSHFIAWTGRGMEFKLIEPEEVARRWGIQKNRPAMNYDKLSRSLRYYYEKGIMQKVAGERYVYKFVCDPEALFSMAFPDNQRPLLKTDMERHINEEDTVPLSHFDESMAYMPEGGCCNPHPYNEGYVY
# In short: as §1
sequence,measurement,setting,value
TCTTAT,binding signal,FLI1,"1.41 fold enrichment (6-mer frequency, TF over GST control)"
same,binding signal,ELK1,"1.33 fold enrichment (6-mer frequency, TF over GST control)"
same,binding signal,GABPA,"1.25 fold enrichment (6-mer frequency, TF over GST control)"
same,binding signal,ERG,"1.27 fold enrichment (6-mer frequency, TF over GST control)"
same,binding signal,ELF1,"1.28 fold enrichment (6-mer frequency, TF over GST control)"
same,binding signal,EHF,"1.16 fold enrichment (6-mer frequency, TF over GST control)"
same,binding signal,SPI1,"1.28 fold enrichment (6-mer frequency, TF over GST control)"
same,binding signal,SPIB,"1.22 fold enrichment (6-mer frequency, TF over GST control)"
same,binding signal,ELK3,"1.31 fold enrichment (6-mer frequency, TF over GST control)"
same,binding signal,FEV,"1.27 fold enrichment (6-mer frequency, TF over GST control)"
same,binding signal,ETV5,"1.26 fold enrichment (6-mer frequency, TF over GST control)"
same,binding signal,HSF1,"1.57 fold enrichment (6-mer frequency, TF over GST control)"
same,binding signal,SPIC,"1.3 fold enrichment (6-mer frequency, TF over GST control)"
same,binding signal,ELF4,"1.21 fold enrichment (6-mer frequency, TF over GST control)"
same,binding signal,ELK4,"1.3 fold enrichment (6-mer frequency, TF over GST control)"
same,binding signal,ETV2,"1.22 fold enrichment (6-mer frequency, TF over GST control)"
same,binding signal,ELF3,"1.36 fold enrichment (6-mer frequency, TF over GST control)"
same,binding signal,CRX,"2.21 fold enrichment (6-mer frequency, TF over GST control)"
same,binding signal,ETV1,"1.32 fold enrichment (6-mer frequency, TF over GST control)"
